The supplement of paper PMC10849652
Of roughly 7,900 targets only a part is listed; those with a hit were picked by preference. About 0.6% of all pairs of compound and target were hits. A number with no mark means an inactive call.

compound: c1ccc([C@@H]2C[C@H]2NC2CCNCC2)cc1; experiment: log2 fold change, soluble protein after heating vs DMSO (PISA); higher = thermal stabilisation; K562 cells, 10 uM, 30 min; active = over 0.2 and 3.5 SD of the protein, either way, in both replicates (recomputed)
In short: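 Quantification of soluble protein used TMTpro 16plex LC-MS/MS, with channel sums equalised. Samples were the supernatant after 21,000xg for 90 min of pooled aliquots from K562 cells (2×10^6 cells/mL) treated with 10 μM compound for 30 min, heated for 3 min over 48°C-58°C, and extracted in PBS with 0.5% NP-40 at 4°C. Values, from duplicates, describe thermal stability against control samples on a log2 fold-change scale.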

Chain of UniProt P30291 (P30291 whole entry, looked up): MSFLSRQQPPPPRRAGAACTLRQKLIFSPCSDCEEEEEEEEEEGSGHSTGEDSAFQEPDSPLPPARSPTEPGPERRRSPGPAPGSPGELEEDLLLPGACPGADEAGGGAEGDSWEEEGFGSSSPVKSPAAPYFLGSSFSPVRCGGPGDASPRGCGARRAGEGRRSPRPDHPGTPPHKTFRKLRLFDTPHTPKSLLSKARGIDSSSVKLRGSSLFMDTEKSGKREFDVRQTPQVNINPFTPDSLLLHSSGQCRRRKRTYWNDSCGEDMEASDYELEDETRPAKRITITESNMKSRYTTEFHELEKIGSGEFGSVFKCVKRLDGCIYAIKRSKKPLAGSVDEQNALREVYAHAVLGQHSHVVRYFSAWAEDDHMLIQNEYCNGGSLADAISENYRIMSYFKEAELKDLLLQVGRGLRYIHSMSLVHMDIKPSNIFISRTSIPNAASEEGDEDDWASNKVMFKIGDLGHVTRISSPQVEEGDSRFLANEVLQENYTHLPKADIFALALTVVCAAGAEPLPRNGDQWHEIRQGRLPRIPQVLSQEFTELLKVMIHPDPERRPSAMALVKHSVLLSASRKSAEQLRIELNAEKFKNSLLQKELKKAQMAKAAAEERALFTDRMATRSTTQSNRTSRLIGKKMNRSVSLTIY
Chain of UniProt Q96JC1 (Q96JC1 whole entry, looked up): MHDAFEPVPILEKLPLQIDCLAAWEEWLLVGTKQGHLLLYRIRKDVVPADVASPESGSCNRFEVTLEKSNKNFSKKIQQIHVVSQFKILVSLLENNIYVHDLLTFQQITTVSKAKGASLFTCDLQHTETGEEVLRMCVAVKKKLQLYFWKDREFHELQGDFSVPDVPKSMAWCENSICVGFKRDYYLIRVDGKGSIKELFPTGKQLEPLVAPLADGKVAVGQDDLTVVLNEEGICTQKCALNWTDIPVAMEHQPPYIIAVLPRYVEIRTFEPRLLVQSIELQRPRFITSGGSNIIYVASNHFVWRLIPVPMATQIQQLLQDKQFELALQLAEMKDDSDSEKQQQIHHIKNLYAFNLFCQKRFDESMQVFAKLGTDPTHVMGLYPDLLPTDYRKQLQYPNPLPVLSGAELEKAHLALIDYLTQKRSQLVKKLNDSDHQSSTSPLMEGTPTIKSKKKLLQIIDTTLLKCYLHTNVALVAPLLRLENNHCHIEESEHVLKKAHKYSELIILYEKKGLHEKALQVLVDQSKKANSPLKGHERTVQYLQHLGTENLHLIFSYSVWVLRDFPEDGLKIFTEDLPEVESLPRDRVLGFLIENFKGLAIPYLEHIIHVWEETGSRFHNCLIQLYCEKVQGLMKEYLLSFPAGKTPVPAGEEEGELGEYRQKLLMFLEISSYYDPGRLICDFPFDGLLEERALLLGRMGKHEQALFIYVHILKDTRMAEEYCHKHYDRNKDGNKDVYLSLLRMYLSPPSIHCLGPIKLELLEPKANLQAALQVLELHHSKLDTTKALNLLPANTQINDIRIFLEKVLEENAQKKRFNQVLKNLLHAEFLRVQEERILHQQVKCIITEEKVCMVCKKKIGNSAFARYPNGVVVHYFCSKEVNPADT
Chain of UniProt Q969X6 (Q969X6 whole entry, looked up): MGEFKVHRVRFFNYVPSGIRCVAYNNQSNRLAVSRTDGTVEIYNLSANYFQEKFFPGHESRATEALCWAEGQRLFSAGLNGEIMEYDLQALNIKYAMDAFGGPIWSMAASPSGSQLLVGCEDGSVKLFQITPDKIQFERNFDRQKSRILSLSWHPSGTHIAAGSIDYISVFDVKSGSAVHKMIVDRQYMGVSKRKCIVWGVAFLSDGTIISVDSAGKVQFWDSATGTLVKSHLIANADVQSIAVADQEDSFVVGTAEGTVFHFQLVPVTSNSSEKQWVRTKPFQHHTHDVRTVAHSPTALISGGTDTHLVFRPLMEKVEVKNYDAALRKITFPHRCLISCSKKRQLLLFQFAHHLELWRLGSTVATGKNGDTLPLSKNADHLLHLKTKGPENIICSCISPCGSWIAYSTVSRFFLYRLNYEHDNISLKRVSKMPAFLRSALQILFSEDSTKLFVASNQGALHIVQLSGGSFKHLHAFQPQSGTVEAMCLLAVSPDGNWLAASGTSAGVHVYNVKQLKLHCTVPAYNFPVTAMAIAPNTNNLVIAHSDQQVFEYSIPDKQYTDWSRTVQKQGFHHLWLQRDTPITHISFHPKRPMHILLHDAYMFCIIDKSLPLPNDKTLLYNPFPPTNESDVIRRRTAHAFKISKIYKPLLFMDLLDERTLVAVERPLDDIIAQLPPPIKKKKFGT
Chain of UniProt Q96K49 (Q96K49 whole entry, looked up): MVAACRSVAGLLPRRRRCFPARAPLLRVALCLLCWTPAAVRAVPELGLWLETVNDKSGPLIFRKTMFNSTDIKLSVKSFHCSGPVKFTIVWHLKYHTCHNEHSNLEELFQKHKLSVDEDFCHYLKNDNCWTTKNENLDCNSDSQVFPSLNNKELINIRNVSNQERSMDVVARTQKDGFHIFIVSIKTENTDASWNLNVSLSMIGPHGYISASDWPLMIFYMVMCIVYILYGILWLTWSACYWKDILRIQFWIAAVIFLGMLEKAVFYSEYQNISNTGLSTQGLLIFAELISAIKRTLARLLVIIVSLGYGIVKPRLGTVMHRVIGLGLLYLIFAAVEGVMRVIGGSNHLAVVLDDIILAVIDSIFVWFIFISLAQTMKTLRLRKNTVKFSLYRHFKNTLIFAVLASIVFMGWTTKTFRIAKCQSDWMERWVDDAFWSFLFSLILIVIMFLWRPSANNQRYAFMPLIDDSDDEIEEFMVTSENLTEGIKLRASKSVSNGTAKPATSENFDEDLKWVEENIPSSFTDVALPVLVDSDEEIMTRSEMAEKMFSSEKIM
Chain of UniProt Q96AX1 (Q96AX1 whole entry, looked up): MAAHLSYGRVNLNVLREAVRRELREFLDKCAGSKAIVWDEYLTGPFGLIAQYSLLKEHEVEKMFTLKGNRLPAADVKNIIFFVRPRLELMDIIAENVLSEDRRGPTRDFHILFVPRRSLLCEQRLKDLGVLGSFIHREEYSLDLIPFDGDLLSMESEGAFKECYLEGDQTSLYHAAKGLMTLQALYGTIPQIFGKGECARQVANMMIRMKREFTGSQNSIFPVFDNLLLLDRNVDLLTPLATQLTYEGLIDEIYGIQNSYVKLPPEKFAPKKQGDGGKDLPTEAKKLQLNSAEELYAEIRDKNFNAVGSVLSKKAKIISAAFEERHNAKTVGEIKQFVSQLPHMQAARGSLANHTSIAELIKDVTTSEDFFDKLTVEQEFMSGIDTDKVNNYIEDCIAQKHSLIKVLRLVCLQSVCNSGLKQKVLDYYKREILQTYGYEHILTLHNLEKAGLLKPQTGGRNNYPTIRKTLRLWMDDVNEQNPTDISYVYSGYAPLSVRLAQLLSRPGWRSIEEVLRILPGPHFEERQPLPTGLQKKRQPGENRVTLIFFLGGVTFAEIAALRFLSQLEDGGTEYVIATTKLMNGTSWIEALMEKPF
Chain of UniProt Q9H270 (Q9H270 whole entry, looked up): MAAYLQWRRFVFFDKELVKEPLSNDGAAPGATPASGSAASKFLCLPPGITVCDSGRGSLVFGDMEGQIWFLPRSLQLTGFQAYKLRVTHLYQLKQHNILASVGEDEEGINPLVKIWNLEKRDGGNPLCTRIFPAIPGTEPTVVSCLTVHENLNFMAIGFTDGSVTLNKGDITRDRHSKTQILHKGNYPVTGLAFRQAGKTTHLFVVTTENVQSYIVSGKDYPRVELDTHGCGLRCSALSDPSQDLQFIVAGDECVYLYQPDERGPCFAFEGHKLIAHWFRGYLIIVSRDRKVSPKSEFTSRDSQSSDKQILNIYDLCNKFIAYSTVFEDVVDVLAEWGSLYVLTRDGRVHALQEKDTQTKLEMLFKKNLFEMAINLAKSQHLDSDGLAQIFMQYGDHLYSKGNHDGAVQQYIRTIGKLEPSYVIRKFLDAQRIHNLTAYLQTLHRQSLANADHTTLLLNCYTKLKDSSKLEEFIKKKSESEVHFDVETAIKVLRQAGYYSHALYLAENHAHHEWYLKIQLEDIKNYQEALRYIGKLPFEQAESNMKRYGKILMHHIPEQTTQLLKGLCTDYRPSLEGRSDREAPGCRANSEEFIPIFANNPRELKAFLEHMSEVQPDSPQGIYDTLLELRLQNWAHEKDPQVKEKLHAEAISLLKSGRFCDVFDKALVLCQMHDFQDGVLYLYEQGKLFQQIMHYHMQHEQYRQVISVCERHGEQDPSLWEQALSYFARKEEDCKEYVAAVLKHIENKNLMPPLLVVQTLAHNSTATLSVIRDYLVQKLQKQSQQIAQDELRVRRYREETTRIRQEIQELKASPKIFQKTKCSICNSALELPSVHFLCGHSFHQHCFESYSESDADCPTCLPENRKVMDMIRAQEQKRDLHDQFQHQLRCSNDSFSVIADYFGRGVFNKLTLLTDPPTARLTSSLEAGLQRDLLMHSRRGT
Chain of UniProt Q15061 (Q15061 whole entry, looked up): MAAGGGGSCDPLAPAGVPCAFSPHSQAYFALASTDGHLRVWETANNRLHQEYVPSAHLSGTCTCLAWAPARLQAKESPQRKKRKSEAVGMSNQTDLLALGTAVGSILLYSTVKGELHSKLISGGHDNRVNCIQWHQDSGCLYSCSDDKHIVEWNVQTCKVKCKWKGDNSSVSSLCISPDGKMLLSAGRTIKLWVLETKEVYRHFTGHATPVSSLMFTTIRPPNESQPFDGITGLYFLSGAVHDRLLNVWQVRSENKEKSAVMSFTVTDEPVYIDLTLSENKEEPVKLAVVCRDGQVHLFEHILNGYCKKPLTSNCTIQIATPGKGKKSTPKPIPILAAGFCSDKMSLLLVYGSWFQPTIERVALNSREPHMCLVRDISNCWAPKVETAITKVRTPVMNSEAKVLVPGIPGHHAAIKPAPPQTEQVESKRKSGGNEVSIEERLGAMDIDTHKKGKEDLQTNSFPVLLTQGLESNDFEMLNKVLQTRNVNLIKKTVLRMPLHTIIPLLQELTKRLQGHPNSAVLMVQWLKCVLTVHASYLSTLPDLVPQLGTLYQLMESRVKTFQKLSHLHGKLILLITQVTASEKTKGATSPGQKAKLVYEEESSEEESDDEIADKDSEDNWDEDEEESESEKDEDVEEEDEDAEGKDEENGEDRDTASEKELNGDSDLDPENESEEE

Target | log2 fold change
UTP4 (UniProt Q969X6) | -0.021
WEE1 (UniProt P30291) | 0.11
VPS33A (UniProt Q96AX1) | -0.041
VPS11 (UniProt Q9H270) | -0.047
VPS39 (UniProt Q96JC1) | -0.052
TMEM87B (UniProt Q96K49) | 0.012
TMEM192 (UniProt Q8IY95) | 0.032
WDR43 (UniProt Q15061) | 0.001
